The values below come from PubChem BioAssay.

Each structure is given as a SMILES string. A number with no mark means an inactive call. For some of these results: Measured potencies and affinities stand elsewhere. This is one part of the list. The source made the active and inactive calls.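 Rule for the calls, unless noted: active = dye signal at least 3 control SD above or below untreated wells in both duplicates, raw fluorescence within 3, either direction; inactive = the rest.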

The target of experiment [1] is Inward rectifier potassium channel 2 (Mus musculus) (UniProt P35561). The experiment is described as follows: inhibition of Kir2.1 inward rectifier potassium flux – cell-based, FluxOR thallium flux, duplicate, confirmation (AID 2032;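 active = Primary-screen hit whose thallium flux fell at least 3 control SD below untreated wells in both duplicates, with normal baseline fluorescence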). To be noted: Kir2.1-expressing cells, FluxOR thallium flux fluorescence, at 10 µM; hits give low values.
Chain of Inward rectifier potassium channel 2 (Mus musculus) (P35561 whole entry, looked up): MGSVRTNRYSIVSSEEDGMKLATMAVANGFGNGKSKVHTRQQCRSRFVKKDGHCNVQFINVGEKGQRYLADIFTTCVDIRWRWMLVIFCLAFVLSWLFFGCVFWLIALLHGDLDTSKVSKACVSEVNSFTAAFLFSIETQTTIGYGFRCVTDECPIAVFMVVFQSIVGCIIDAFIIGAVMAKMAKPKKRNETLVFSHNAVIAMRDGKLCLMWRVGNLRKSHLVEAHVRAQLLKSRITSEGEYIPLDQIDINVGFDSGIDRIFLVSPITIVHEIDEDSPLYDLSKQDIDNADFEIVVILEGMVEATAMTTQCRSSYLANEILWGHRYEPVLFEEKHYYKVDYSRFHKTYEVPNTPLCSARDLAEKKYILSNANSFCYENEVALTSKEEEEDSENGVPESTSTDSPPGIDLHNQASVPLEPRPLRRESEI
Experiment [2] can be described thus: parental HEK293 cell activity, no Kir2.1 – FluxOR thallium flux, duplicate, single concentration, counter-screen for Kir2.1 inhibitor project, confirmation (AID 2105).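 For FluxOR signal as % of negative control (100 = no effect): percent is based on the flux ratio of peak minus minimum fluorescence over baseline F0.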 The following applies: parental HEK293 cells, FluxOR thallium flux fluorescence, at 10 µM; 0% = unstimulated blank wells.
Experiment [3] deals with TRPC4 beta (transient receptor potential cation channel C4), mouse. The experiment is described as follows: TRPC4 cation channel opening, retest – cell-based, Fluo4 calcium, HEK293 TRPC4beta/mu-opioid, duplicates, 10 µM, confirmation (AID 2426;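 active = fluorescence ratio normalized to control raised more than 50% in primary screen plus both repeat runs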). The following applies: Fluo4 calcium fluorescence, at 10 µM; hits give high values.
Experiment [4] deals with transient receptor potential cation channel C4 beta (TRPC4), mouse. The experiment is described as follows: TRPC4 cation channel opening, second retest – cell-based, second round, Fluo4, HEK293 TRPC4beta/mu-opioid, 1 µM, confirmation (AID 2461;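 active = primary screen active and over 50% activation in each of two duplicate runs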). To be noted: Fluo4 calcium fluorescence, at 1 µM; hits give high values.
Experiment [5] concerns TRPC4 (transient receptor potential cation channel C4 beta), mouse. The experiment is described as follows: potentiation of DAMGO EC20 TRPC4 response – cell-based, second round, Fluo-4, HEK293 TRPC4beta/mu-opioid, 1 µM, confirmation (AID 2554;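 active = primary screen hit whose fluorescence ratio, in both repeats, exceeds the weak agonist control mean by 3 SD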). The following applies: DAMGO EC20, Fluo-4 calcium flux, at 1 µM; hits give high values. In general terms: Calcium flux is commonly read through the fluorescence of an indicator in the cells.

In experiment [6] the test system is TRPC4 beta (transient receptor potential cation channel C4), mouse. The experiment is described as follows: potentiation of DAMGO EC20 TRPC4 response – cell-based, Fluo-4, HEK293 TRPC4beta/mu-opioid, confirmation (AID 2555;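 active = primary screen hit whose calcium fluorescence ratio, in both repeats, exceeds the weak agonist control mean by 3 SD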). The following applies: DAMGO EC20, Fluo-4 calcium flux, at 10 µM; hits give high values.
Experiment [7] deals with Short transient receptor potential channel 4 (Mus musculus) (UniProt Q9QUQ5). Put plainly: blockers of DAMGO-evoked TRPC4 calcium flux – cell-based, Fluo4, HEK293 TRPC4beta/mu-opioid, confirmation (AID 2636;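 active = calcium signal cut by more than 3 SD below the full-agonist control yet still positive, in both repeats and the earlier primary screen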). The following applies: at 10 µM; hits give high values.
Chain of Short transient receptor potential channel 4 (Mus musculus) (Q9QUQ5 whole entry, looked up): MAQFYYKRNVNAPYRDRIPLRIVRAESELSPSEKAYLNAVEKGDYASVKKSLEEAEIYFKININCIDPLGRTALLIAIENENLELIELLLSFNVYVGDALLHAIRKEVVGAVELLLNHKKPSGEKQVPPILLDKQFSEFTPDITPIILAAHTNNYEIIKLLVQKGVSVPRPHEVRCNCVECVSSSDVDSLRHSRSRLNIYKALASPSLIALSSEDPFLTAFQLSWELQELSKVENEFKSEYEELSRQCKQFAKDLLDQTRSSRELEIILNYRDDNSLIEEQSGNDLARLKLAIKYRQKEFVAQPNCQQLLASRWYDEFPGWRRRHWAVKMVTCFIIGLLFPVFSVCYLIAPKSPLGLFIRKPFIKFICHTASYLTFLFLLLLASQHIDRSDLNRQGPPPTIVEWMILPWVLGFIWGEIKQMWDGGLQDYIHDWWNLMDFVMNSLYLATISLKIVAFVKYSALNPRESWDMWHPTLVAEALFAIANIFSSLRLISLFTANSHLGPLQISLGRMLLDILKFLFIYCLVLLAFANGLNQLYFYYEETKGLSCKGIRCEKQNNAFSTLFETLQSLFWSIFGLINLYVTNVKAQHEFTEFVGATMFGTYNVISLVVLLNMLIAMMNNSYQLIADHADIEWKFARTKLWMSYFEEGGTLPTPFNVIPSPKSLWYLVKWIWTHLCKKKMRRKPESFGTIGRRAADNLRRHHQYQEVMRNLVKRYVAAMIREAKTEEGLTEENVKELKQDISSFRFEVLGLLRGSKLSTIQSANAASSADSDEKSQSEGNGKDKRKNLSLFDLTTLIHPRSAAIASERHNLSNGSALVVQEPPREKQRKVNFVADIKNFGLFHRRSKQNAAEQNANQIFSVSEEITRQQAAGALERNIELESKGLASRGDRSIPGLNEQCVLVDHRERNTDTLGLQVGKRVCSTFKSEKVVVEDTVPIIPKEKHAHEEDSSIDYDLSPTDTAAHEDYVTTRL
Experiment [8] shares this target. The experiment is described as follows: blockers of DAMGO-evoked TRPC4 calcium flux – cell-based, second round, Fluo4, HEK293 TRPC4beta/mu-opioid, 1 µM, confirmation (AID 2637;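 active = calcium signal ratio cut to more than 3 SD under the fully stimulated control mean yet still positive, in both repeats and the primary screen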;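 for inhibition: percent of integrated ratio relative to wells lacking test compound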). To be noted: at 1 µM; hits give high values.
The target is the same in experiment [9]. The experiment is described as follows: calcium entry via TRPC4 opening agents – cell-based, HEK293 TRPC4/mu-opioid, Fluo-4 calcium, dose response (AID 434937;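 active = primary screen activator hit with a dose response curve and TRPC4 channel activation at any tested dose; inactive = no activation, no dose response, or not a primary hit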).
For experiment [10] the target is unchanged. The experiment is described as follows: potentiation of DAMGO-evoked TRPC4 calcium signal – cell-based, HEK293 TRPC4/mu-opioid, Fluo-4 calcium, EC20 DAMGO, dose response (AID 434941;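 active = earlier screen potentiator hit that boosts the TRPC4 ion channel at some dose, with a dose response; inactive = no potentiation, no dose response, or not a prior hit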;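 note: calcium entry triggered by an EC20 dose of DAMGO at the co-expressed mu-opioid receptor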).
In experiment [11] the target is Short transient receptor potential channel 6 (Mus musculus) (UniProt Q61143). The experiment is described as follows: TRPC6 blockade by TRPC4 inhibitor hits – cell-based, HEK293, membrane potential dye, duplicate, selectivity assay for TRPC4 inhibitor project, confirmation (AID 434948;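 active = active in primary screen and both duplicates, each dropping signal beyond three positive-control SD with fluorescence still positive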). To be noted: HEK293 TRPC6, membrane potential dye fluorescence, at 10 µM, stimulated with maximal-effect acetylcholine; hits give high values.
Chain of Short transient receptor potential channel 6 (Mus musculus) (Q61143 whole entry, looked up): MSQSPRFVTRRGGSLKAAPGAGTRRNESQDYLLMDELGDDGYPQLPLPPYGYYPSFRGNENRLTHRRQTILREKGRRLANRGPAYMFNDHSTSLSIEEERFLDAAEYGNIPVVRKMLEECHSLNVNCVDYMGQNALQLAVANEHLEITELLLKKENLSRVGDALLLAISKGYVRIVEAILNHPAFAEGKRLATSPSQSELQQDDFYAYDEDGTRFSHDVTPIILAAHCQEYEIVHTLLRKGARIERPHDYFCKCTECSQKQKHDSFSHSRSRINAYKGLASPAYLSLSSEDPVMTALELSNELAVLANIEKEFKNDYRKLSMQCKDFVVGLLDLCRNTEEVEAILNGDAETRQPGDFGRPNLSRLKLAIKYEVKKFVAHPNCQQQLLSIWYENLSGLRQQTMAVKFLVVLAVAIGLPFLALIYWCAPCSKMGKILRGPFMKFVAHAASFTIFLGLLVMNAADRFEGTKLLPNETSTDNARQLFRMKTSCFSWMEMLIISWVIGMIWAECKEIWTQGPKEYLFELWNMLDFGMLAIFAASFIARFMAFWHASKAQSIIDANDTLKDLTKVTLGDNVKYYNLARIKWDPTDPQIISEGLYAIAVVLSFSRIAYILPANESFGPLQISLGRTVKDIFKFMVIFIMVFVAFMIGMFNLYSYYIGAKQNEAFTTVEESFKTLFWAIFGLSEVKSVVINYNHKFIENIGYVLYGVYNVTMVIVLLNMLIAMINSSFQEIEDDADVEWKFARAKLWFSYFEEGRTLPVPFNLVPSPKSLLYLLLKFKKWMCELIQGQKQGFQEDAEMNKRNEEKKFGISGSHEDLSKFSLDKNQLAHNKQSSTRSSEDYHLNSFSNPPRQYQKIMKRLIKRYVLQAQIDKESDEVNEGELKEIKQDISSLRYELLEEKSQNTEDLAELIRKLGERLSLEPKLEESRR

Experiment [12] has the same target. Put plainly: TRPC6 opening by TRPC4 activator hits – cell-based, HEK293, membrane potential dye, duplicate, selectivity assay for TRPC4 activator project, confirmation (AID 434950;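 active = membrane potential signal rise above negative control mean plus 3 SD in both duplicates, also active in the earlier TRPC4 screen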). The following applies: HEK293 TRPC6, membrane potential fluorescence, at 10 µM; activation: hits give high values; outcome: activation.
The target is the same in experiment [13]. Put plainly: positive modulators of mouse TRPC6 channel – HEK293 cells, membrane potential dye, duplicate, selectivity assay for TRPC4 potentiator project, confirmation (AID 434952;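 active = compound raising the membrane signal above positive-control mean plus 3 SD in both repeats, and a primary screen hit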). The following applies: HEK293 TRPC6, membrane potential dye fluorescence, at 10 µM, maximal acetylcholine added after compound; hits give high values.
Experiment [14] concerns the target Short transient receptor potential channel 4 (Mus musculus) (UniProt Q9QUQ5). The experiment is described as follows: calcium flux activators in TRPC4/5HT1a cells, counter-screen for TRPC4 activator project, cell-based, second counter screen, HEK293 TRPC4/5HT1a, Fluo-4 (AID 434977;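 active = calcium signal rise above buffer-control mean plus 5 SD in both duplicates, and also a hit in the primary screen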). To be noted: Fluo-4 calcium flux, at 10 µM; hits give high values.
A short description of experiment [15]: serotonin-gated TRPC4 signal block – cell-based, second counter screen, HEK293 TRPC4/5HT1a, Fluo-4, counter-screen for TRPC4 inhibitor project, confirmation (AID 434978;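 active = primary screen active whose calcium signal fell more than 3 SD beyond the full-serotonin control mean in both duplicate plates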;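 for outcome: serotonin given first at submaximal then at maximal dose after compound preincubation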). The following applies: Fluo-4 calcium flux, at 10 µM, serotonin added to trigger calcium flux; hits give high values. (In general: A counterscreen serves to expose hits that act by an unwanted route or on another target.)

Experiment [16] relates to TRPC4 (mouse), co-expressed with 5HT1a in HEK293. Put plainly: enhancement of serotonin-evoked TRPC4 response – cell-based, second counter screen, HEK293 TRPC4/5HT1a, Fluo-4, counter-screen for TRPC4 potentiator project, confirmation (AID 434979;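 active = signal rise over 3 SD above mean of control wells given weak agonist, in both repeats and first screen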). The following applies: Fluo-4 calcium flux, at 10 µM, serotonin added at its EC20 dose; hits give high values.
Experiment [17] is described as follows: nonspecific calcium rise without TRPC4 – cell-based, HEK293 mu-opioid receptor line, counter-screen for TRPC4 activator project, confirmation (AID 449723;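 active = hit in primary screen, with calcium signal over 5 SD above buffer well mean in both duplicates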;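 note: counter screen cells carry the mu-opioid receptor alone and lack TRPC4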). The following applies: HEK293 mu-opioid cells, Fluo-4 calcium fluorescence, at 10 µM; hits give high values.
Experiment [18] in a line: nonspecific potentiation of DAMGO calcium response – cell-based, HEK293 mu-opioid receptor line, counter-screen for TRPC4 allosteric potentiator project, confirmation (AID 449724;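 active = calcium signal rise more than 3 SD above the low-dose agonist control mean, in both duplicate plates and the primary screen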;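 note: HEK293 cells carrying mu-opioid receptor only with no TRPC4 channel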). The following applies: HEK293 mu-opioid receptor cells, Fluo-4 calcium flux, at 10 µM, compound added before EC20 DAMGO stimulus; hits give high values.
Experiment [19] deals with Short transient receptor potential channel 4 (Mus musculus) (UniProt Q9QUQ5). Put plainly: block of DAMGO-driven TRPC4 calcium entry – cell-based, HEK293 TRPC4/mu-opioid, Fluo-4 calcium, dose response (AID 434942;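 active = primary screen inhibitor hit that blocks the TRPC4 channel at some tested dose, yielding a dose curve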).

On to `CN(Cc1ccccc1)C(=O)CCc1ccccc1`, for which the molecule was called inactive in [1] and in [2].
Turning to `COc1cc(/C=N/O)cc(Br)c1OS(=O)(=O)c1ccc(C)cc1`, the Tl flux remaining, % of negative control (hits give low values) in [1] was 57.5% (active). Further, the result in experiment [2] was inactive.
Taken in the same sequence, the figures for `CC12CN(Cc3ccccc3)CC(C)(CN(Cc3ccccc3)C1)C2=NO` were 54.5% (active) and “inactive”.
On to `COc1ccc(F)c(-c2nc(CN3CCC(c4ccccc4)CC3)c(C)o2)c1`, for which the Tl flux remaining, % of negative control (hits give low values) in [1] is 45.5% (active). Besides, the result in experiment [2] was inactive.
For `OCCNCc1cccc(OCc2ccccc2Cl)c1`, the Tl flux remaining, % of negative control (hits give low values) in experiment [1] is 62% (active). The outcome in experiment [2] was inactive.
Taken in the same sequence, the figures for `CCC(Cc1ccccc1)NS(=O)(=O)c1ccc2c(c1)NC(=O)CS2` (stereo not given) were 62% (active) and “inactive”.
Consider `COc1ccc(C(CCNCc2ccccc2F)c2ccc(F)cc2)cc1` (stereo not given), for which the Tl flux remaining, % of negative control (hits give low values) in [1] was 39.5% (active). For the same molecule, the outcome in [2] was inactive.
For `Cn1c(SCC(=O)N2CCCc3ccccc32)nc2ccccc2c1=O`, in experiment [1], the Tl flux remaining, % of negative control (hits give low values) was 71.5% (active). In addition, the FluxOR signal as % of negative control (100 = no effect) in experiment [2] is 66.5% (active).
Take `COc1cccc(CN(C)CC(O)COC(c2ccccc2)c2ccccc2C)c1` (stereo not given): in experiment [1], the Tl flux remaining, % of negative control (hits give low values) was 66% (active). The outcome in experiment [2] was inactive.
With `CSc1c(SCc2ccccc2)cnn(Cc2ccccc2)c1=O`, the call in experiment [1] and in [2] was inactive.
As for `CCn1cc(CCC(=O)NCc2ccc(F)cc2)c2ccccc21`, the Tl flux remaining, % of negative control (hits give low values) in experiment [1] is 56.5% (active). In [2], the outcome was inactive.
Turning to `Cc1ccc(C(=O)Nc2nnc(C3=COCCO3)o2)cc1C`, the result in experiment [3], in experiment [4], in [5], in [6], in [9] and in [10] was inactive. For the same molecule, the outcome in experiment [11], in experiment [12], in experiment [13], in experiment [14], in experiment [16] and in [17] was inactive. In [18], the outcome was inactive. Also, the values for the inhibition in experiment [7], in [8] and in experiment [15] were 66% (active), 44% (active) and 42.2% (active), respectively.
For `COc1ccc(-c2n[nH]c(C)c2-c2ccccc2OC)c(O)c1`, the outcome in experiment [3], in [4], in [5], in [6], in experiment [7] and in experiment [8] was inactive. Besides, the outcome in experiment [9], in experiment [10], in experiment [19], in experiment [11], in experiment [12] and in experiment [13] was inactive. For the same molecule, the result in experiment [14], in [15], in experiment [16], in experiment [17] and in experiment [18] was inactive.
